The whole screen tested about 310,000 compounds, of which about 2,200 (0.71%) showed an effect of 50% or more. Effects have a minus sign here. The sample holds strong results, similar compounds and a random draw of the others, so the mix is not that of the screen.
molecular target: human ether-à-go-go-related gene (hERG) potassium channel (human, UniProt Q12809); test: primary screen, population patch clamp on CHO cells stably expressing hERG; higher = less effect of the substance
Sequence (Q12809 whole entry, looked up): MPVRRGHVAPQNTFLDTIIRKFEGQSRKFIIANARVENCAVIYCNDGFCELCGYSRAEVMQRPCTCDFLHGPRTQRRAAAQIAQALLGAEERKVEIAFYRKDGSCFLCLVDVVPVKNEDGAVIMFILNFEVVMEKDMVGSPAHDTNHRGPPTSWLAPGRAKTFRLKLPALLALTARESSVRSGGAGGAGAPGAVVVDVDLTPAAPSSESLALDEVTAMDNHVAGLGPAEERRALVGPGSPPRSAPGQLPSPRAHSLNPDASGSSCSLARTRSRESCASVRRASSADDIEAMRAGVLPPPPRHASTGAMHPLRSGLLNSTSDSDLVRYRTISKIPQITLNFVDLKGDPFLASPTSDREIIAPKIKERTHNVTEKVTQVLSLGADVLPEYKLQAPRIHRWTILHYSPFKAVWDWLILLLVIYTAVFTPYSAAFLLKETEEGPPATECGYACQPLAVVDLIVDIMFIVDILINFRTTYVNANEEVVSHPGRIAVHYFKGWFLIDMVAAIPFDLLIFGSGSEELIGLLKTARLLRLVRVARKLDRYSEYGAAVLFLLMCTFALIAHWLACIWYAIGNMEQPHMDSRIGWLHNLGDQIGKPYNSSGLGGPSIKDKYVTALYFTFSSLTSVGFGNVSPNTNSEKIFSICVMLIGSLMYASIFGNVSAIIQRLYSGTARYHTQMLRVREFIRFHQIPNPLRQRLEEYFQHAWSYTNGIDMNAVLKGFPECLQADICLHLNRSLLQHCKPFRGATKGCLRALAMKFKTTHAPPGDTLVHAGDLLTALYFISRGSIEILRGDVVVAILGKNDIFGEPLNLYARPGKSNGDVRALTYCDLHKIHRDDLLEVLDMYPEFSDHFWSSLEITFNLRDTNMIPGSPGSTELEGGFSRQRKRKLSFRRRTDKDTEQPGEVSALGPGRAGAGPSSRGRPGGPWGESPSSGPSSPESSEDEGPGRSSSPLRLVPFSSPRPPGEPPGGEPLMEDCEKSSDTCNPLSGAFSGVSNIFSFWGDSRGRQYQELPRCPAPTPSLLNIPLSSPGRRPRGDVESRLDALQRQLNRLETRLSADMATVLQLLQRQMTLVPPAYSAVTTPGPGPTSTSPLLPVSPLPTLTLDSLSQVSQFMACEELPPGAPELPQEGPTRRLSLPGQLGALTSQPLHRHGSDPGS

Structure (SMILES)	hERG current change (%, negative = inhibition) at 1uM [%]
O=C(c1ccc(F)cc1)N1CCN(Cc2ccccc2)CC1	10.5
CC(=O)Nc1cccc(NC(=O)CSc2ncc(C(=O)Nc3ccc(F)cc3)c(=O)n2C)c1	-3.89
COc1ccc(NC(=O)CSc2nnc(Cc3ccc(C)cc3)c(=O)n2N)cc1OC	4
Cc1ccc(-c2cc(C(=O)Nc3ccc(S(=O)(=O)Nc4onc(C)c4C)cc3)[nH]n2)c(O)c1	-1.84
Fc1cccc(NC(=S)NNc2ccccc2)c1	10.7
Cc1ccc(S(=O)(=O)NCCOCCNS(=O)(=O)c2ccc(C)cc2)cc1	-2.18
CC(C(=O)Oc1ccc2c(c1)OCO2)N1C(=O)c2ccccc2C1=O (stereo not drawn)	-1.93
O=[N+]([O-])c1ccc(OCCCCCN2CCOCC2)cc1	-24.9
CCCCCCCN1C2=NCCCN2c2ccccc21.Cl	-21.6
COc1cccc(-c2cccc(NC(=O)C3CCN(Cc4cccc(C)n4)CC3)c2)c1	-46.7
CCOCCCn1c(=NC(C)=O)c(C(=O)OCC)cc2c(=O)n3ccccc3nc21	-4.7
CCCn1c(SCC(=O)N2CCN(C(=O)c3ccco3)CC2)nc2ccccc2c1=O	-84.8
CCN(CC)C(=O)Oc1cc(=O)n(C)c2ccccc12	6.19
CCOc1ccc(Br)cc1S(=O)(=O)NC1CC(C)(C)NC(C)(C)C1	17
CC(=O)N=c1c(C#N)cc2c(=O)n3cccc(C)c3nc2n1CCCOC(C)C	-13.3
COc1cccc(C(=O)NC2CC3CCC(C2)N3Cc2ccccc2)c1 (stereo not drawn)	-2.53
CCCN1CCC(=O)N([C@H](CSc2ccc(Br)cc2)c2ccccc2)CC1	-17.5
O=C(O)COCC(=O)N1CCN(C2c3ccccc3-c3ccccc32)CC1	12.4
CCOC1(OCC)N=C(N)C2(C#N)C(c3cccc(OC)c3OC)C12C#N (stereo not drawn)	3.32
Cn1nc(C(F)(F)F)cc1Oc1ncc(C(F)(F)F)cc1Cl	12.5
O=C(CN(Cc1ccccc1)S(=O)(=O)c1ccc(F)cc1)NCc1ccncc1	-9.19
O=C(O)C(=O)O.O=[N+]([O-])c1ccc(S(=O)(=O)N2CCN(Cc3c[nH]c4ccccc34)CC2)cc1	-10.1

Structure (SMILES)	hERG current change (%, negative = inhibition) at 1uM [%]
O=C(Nc1nc(-c2ccc3c(c2)OCCO3)cs1)C1CCCC1	8.23
COc1ccc(C(=O)NC2CC2)cc1OC1CCN(Cc2ccccc2F)CC1	-64.5
O=C(NCCN1CCN(S(=O)(=O)c2ccccc2)CC1)C(=O)Nc1ccc(F)cc1	8.68
C/C(=N/NC(=O)CN1CCN(Cc2ccccc2Cl)CC1)c1ccncc1	-18.3
Cc1c(Cl)cccc1NC(=S)NNc1ncc(C(F)(F)F)cc1Cl	4.45
CN(C)CCN(C(=O)C1=COCCO1)c1nc2ccc(F)cc2s1.Cl	-57.7
COc1ccc(/C=C(\NC(=O)c2ccc(C)cc2)C(=O)NCCCn2ccnc2)cc1	-91.7
O=C(/C=C/c1cccc(F)c1)NC1CCN(Cc2ccccc2)CC1	-51.4
CCCNC(=O)C1CCN(c2cc(-c3ccccc3)nc3ncnn23)CC1	-65.6
Cc1cc(N2CCOCC2)n2cc(-c3ccccc3)nc2n1	-14.6
CC(C(=O)N1CCN(c2ccccc2)CC1)c1ccc([N+](=O)[O-])cc1 (stereo not drawn)	-12.2
O=[N+]([O-])c1ccc(S(=O)(=O)N(CC(O)CN2CCCCC2)c2ccccc2)cc1 (stereo not drawn)	-80.4
CCc1ccc(/C=C(/C#N)C(N)=S)s1	15
COc1ccc(CCNC(=O)CCn2c(=O)c3ccccc3n(CC(=O)NCC3CCCO3)c2=O)cc1OC (stereo not drawn)	9.7
O=C(CCCSc1nc2ccccc2[nH]1)N1CCN(c2ccc([N+](=O)[O-])cc2)CC1	-86.9
CNc1nc(SC)nc2ccccc12	16.4
CC1(C)CC(NC(=O)C2CCN(S(=O)(=O)c3ccc(F)cc3)CC2)CC(C)(C)N1	16.9
CCOC(=O)c1c(NC(=O)C2C3C=CC(C3)C2C(=O)O)sc2c1CC(C)(C)OC2 (stereo not drawn)	2.99
CN(C)/N=C/C=C1\CCC/C(=C/c2cccs2)C1=O	7.9
COc1cc(NC(=O)CN2CCN(Cc3ccc4c(c3)OCO4)CC2)cc(OC)c1.O=C(O)C(=O)O	-9.16
CCOc1ccc(C(=O)NCC(C)NC(=O)c2ccc(OCC)cc2)cc1 (stereo not drawn)	22.5
COC(=O)c1ccc(NC(=S)Nc2ccc(O)cc2)cc1	5.34

Structure (SMILES)	hERG current change (%, negative = inhibition) at 1uM [%]
O=C(c1cc(-c2ccc(Cl)cc2)n(-c2cc(Cl)ccc2Cl)n1)N1CCOCC1	-3.98
CCOc1ccc(Cl)cc1Nc1nc(NCCO)nc(N2CCCC2)n1	5.92
O=C(N/N=C/c1ccccc1)C1CCCN1C(=O)c1cc([N+](=O)[O-])cc([N+](=O)[O-])c1 (stereo not drawn)	12.4
Cl.c1coc(CNc2nc(N3CCCCC3)nc3ccccc23)c1	-80.8
CN(CC1CCCN(CCc2ccc(Cl)cc2)C1)C(=O)c1ccco1 (stereo not drawn)	11.1
CC[n+]1c(/C=C/c2ccc(N(C)C)cc2)ccc2ccccc21.[I-]	-27
O=C(NC1CCCCCC1)c1cc(=O)[nH]c2ccc(S(=O)(=O)N3CCOCC3)cc12	1.03
O=C1CC2(CCN(C(=O)c3cccc([N+](=O)[O-])c3)CC2)Oc2ccccc21	-66.7
COc1ccc(/C=N/Nc2nc(N3CCCC3)nc(N3CCCC3)n2)cc1O	7.51
O=[N+]([O-])c1ccc(OCCCCN2CCCCC2)cc1	-59.4
Cc1ccc(CN2CCC(NC(=O)c3ccccc3)CC2)cc1	-52.8
CCOC(=O)c1c(NC(=S)Nc2ccc(Cl)cc2)sc2c1CCN(C)C2	-57.4
Cc1ccccc1CN1CCN(CC(=O)NC(C)c2ccccc2)CC1 (stereo not drawn)	3.82
CN1CC[C@@]2(C)c3cc(O)ccc3N(C)C2O1 (stereo partly drawn)	4.17
COc1ccc(CCN(C)Cc2ccc(OCc3ccccc3)c(OC)c2)cc1OC	-42.9
Cc1cc(N2CCN(Cc3nc(-c4ccc(F)cc4)oc3C)CC2)cc(C)n1	-27.2
Cc1cc(NC(=O)CCN2CCN(Cc3ccccc3)CC2)ccc1Br.Cl	7.35
N/C(=N\OC(=O)CCC1CCCC1)c1cccc([N+](=O)[O-])c1	-53.8
COc1ccc(CNc2nc3c(c(=O)n(Cc4ccc(Br)cc4)c(=O)n3C)n2C)cc1	-10.5
Cc1ccc(C)c(NC(=O)C2CC(O)CN2C(=O)OCc2ccccc2)c1 (stereo not drawn)	2.34
CCN(CC(=O)NCc1ccc(F)cc1)C(=O)CN1CCN(c2ccc(OC)cc2)CC1.O=C(O)C(=O)O	-21.1
C=CCN(CC(O)c1cccc([N+](=O)[O-])c1)C(C)CCc1ccccc1.Cl (stereo not drawn)	-9.83

Structure (SMILES)	hERG current change (%, negative = inhibition) at 1uM [%]
CCOC(=O)N1CCN(c2c(NCCCN(C)c3ccccc3)c(=O)c2=O)CC1	9.53
O=C(CSc1nnc(-c2cccnc2)n1-c1ccc(F)cc1)NCc1ccc2c(c1)OCO2	-54.5
O=C(Nc1cccc(F)c1)N1CCC(n2c(=O)[nH]c3ccccc32)CC1	2.25
COCCCN1CCN(c2nnc3n2-c2sc(Br)cc2C(c2ccccc2Cl)=NC3)CC1.CS(=O)(=O)O	-11.9
CCc1ccc(CN2CCC(n3nccc3NC(=O)c3ccccc3Cl)CC2)cc1	-92.3
CCCCC(=O)Nc1cccc(NC(=O)CC)c1	10.3
CCC(C(=O)N1CCN(Cc2ccc3c(c2)OCO3)CC1)n1c(=O)[nH]c2ccccc2c1=O (stereo not drawn)	-8.55
CC(=O)c1c(N2CCN(c3ccc(F)cc3)CC2)nc(=S)n(-c2ccccc2)c1C	-69.3
Cc1ccc(-c2csc3ncnc(N4CCN(C)CC4)c23)cc1C	10.8
CCOC(=O)C1CCCN(c2c(N3CCN(C)CC3)c(=O)c2=O)C1 (stereo not drawn)	10.2
Brc1ccccc1OCCCN1CCCC1.O=C(O)C(=O)O	8.64
CC(C)CN(C(=O)COC(=O)C12CC3CC(CC(O)(C3)C1)C2)C1CCS(=O)(=O)C1 (stereo not drawn)	18.7
Cc1ccc(C(=O)NCCN2C3=NC[C@H](C)N3C[C@H]2Cc2ccc(O)cc2)cc1Br	9.94
O=C(N/N=C/c1ccsc1)c1ccccn1	16.7
O=C(Cc1ccccc1)N1CCN(c2ccc([N+](=O)[O-])cc2)CC1	-36.4
COc1ccc(OCC(=O)Nc2ccc3c(c2)nc(CCN2CCC(C)CC2)n3C)cc1	-46.3
COc1ccc(C)cc1S(=O)(=O)N(CC(=O)N1CCCC1)c1ccc(C)cc1	-25.1
N=c1c(C(=O)NC2CCCC2)cc2c(=O)n3ccccc3nc2n1Cc1ccccc1	-55.9
COCCn1c(=NC(=O)c2cccs2)sc2cc(NC(C)=O)ccc21	0.283
CCOC(=O)N1CCN(CC(=O)Nc2ccc(F)c(F)c2)CC1	8.59
O=C1NC2CCc3nc4ccccc4c(=O)n3C2=Nc2ccccc21 (stereo not drawn)	-6.24
